# Measurements as given in PubChem BioAssay (NCATS).
# Where “and” joins values, the source holds several entries; their conditions need not be identical. Equal values may be shown once. Records with an inconclusive call do not appear. Calls of active or inactive are those of the source. The call rests on the fitted dose curve; in most records, active means well fitted inhibition curve with a large enough effect; inconclusive means small, poorly fitted or top-dose-only effect; inactive means flat fitted curve, though single readings scatter.
# Experiment: Primary qHTS for inhibitors of nuclear receptor binding SET domain protein 2 (NSD2) in an isogenic RCH-ACV NSD2 p.E1099K mutant (9B) (AID 1645876); further: nearly all actives have a fitted effect of over 70% in size
# Details: RCH-ACV (leukaemia line) NSD2 E1099K (9B) viability, CellTiter-Glo, 72 h; series mostly up to 44.9 µM; activity change, negative = viability loss: at the top concentration
# On the % scale 0 is the no-effect control and ±100 the full control effect; potency means the concentration at half of the fitted maximal effect.
Structure (SMILES),"activity change, negative = viability loss",Potency
C[C@H]1CC[C@@]2(OC1)O[C@H]1CC3C4CC[C@H]5C[C@@H](O)CC[C@]5(C)C4=CC(=O)[C@]3(C)[C@H]1[C@@H]2C (stereo not given in full),-8.47% [at 17.3 µM] (inactive),
CN1CCN(c2ccc(OC(F)(F)F)c(Nc3ncc4c(n3)-c3c(c(C(N)=O)nn3CCO)CC4)c2)CC1,,57.8 nM (active) and 118 nM (active)
C/C=C(\C)C(=O)O[C@H]1C[C@](C)(O)[C@H]2CC=C(C)[C@H]2[C@@H]2OC(=O)[C@H](C)[C@H]21,-33.9% (inactive),
CN(C)CCCn1cc(C2=C(c3c[nH]c4ccccc34)C(=O)NC2=O)c2ccccc21,,5.78 µM (active)
O=c1nc(-c2ccccn2)sc2ccccc12,,4.59 µM (active)
C/C(=C\Cc1c(O)c(Cl)c(C)c(C=O)c1O)CC/C=C(\C)[C@H]1CC(=O)C(C)(C)O1,,2.52 µM (active)
CCC(C(C)O)n1ncn(-c2ccc(N3CCN(c4ccc(OCC5COC(Cn6cncn6)(c6ccc(F)cc6F)C5)cc4)CC3)cc2)c1=O (stereo not given),,2.05 µM (active)
COc1ccc(C2=NC(c3ccc(Cl)cc3)C(c3ccc(Cl)cc3)N2C(=O)N2CCNC(=O)C2)c(OC(C)C)c1 (stereo not given),,5.78 µM (active)
COc1cc2ncc(-c3ccccc3)nc2cc1OC,,20.5 µM (active)
CC[C@@H](C)Nc1cc(C(=O)NC2CC3CC[C@@H](C2)N3c2ccc(C(=O)C3CC3)cn2)c(C)cc1C(N)=O (stereo not given in full),,0.0742 µM (active)
C=CC(=O)Nc1ccc(CN2C(=O)N(c3cc(OC)cc(OC)c3)Cc3cnc(Nc4ccc(N5CCN(C)CC5)cc4)nc32)cc1,,1.46 µM (active)
O=C1COC2(CCN(S(=O)(=O)c3ccc(-c4ccc5cccnc5c4)cc3)CC2)CN1C1CC1,-25% (inactive),
Cn1cc(C2=C(c3coc4ccccc34)C(=O)NC2=O)c2cc(Br)ccc21,,18.4 µM (active)
C=C[C@H](/C=C\c1ccc(O)cc1)c1ccc(O)cc1,,16.3 µM (active)
C=C1C(=O)OC2CC(C)=C(C(C)CCCOC(C)=O)C(OC(=O)CC(C)CC)C12 (stereo not given),,7.09 µM (active)
CC(C)c1ccc(NC(=O)Cn2cnc3c2c(=O)n(C)c(=O)n3C)cc1,-27.7% (inactive),
COC1C(OC(=O)/C=C/C=C/C=C/C=C/C(=O)O)CCC2(CO2)C1C1(C)OC1CC=C(C)C (stereo not given),-31.7% [at 17.3 µM] (inactive),
C/C(=N\N=C(N)N)c1cc(NC(=O)CCCCCCCCC(=O)Nc2cc(/C(C)=N/N=C(N)N)cc(/C(C)=N/N=C(N)N)c2)cc(/C(C)=N/N=C(N)N)c1,,11.5 µM (active)
CC(C)C[C@H](CO)Nc1nc(S[C@@H](C)c2ccccc2)nc2nc(N)sc12,,26.3 µM (active)
CCCC1(CCC)CCC2(CCN(CCCN(CC)CC)C2)CC1,,2.63 µM (active)
